Here are results for 79 compounds from PubChem BioAssay AID1259416 (Broad Institute, 2018).

Where “and” joins values, the source holds several entries; their conditions need not be identical. Equal entries are not always repeated. The whole screen tested about 69,000 compounds, of which about 2,600 (3.8%) were called active. The full list was thinned out, with actives kept by preference. Unmarked numbers belong to inactive results. Cut-off read from the data, not from the text of the source: active = activity change below about -70% (passing the limit was not always enough); inconclusive = no clear call, values can overlap the other calls.

A short description of the experiment: inhibitors of Toxoplasma growth in IFN-γ-primed hosts – cell-based, primary screen (AID 1259416).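 Note: host cells are HeLa cells infected with Toxoplasma gondii.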 The following applies: Toxoplasma gondii growth in IFN-gamma-treated host cells; stronger effect = lower value; concentration not given here.
In the case of `O=C(/C=C/c1ccc2c(c1)OCO2)NCc1ccc(F)cc1`, the activity change, negative = inhibition is 2.56%. Take `CCc1nc(CN2CCC3(CC2)C(=O)N(CCc2ccccc2)C(=O)N3C)c(C)[nH]1`: the activity change, negative = inhibition was -3.85%.

For `CN(C)C(=O)NC[C@H]1CCC[C@]2(CCN(Cc3nccs3)C2)O1`, the activity change, negative = inhibition is -40.2%. Under `CCc1cn[nH]c1C1CCN(C(=O)C2COc3c(cccc3OC)C2)CC1` (centres undefined) stands -0.504%; under `CCCCCc1ccc(C#Cc2ccc(OC(F)F)cc2)cc1`, 5.21%; under `Cc1ccc(CN2CCC3(CC2)CC(NC(=O)C2CC2)CCO3)cc1C` (centres undefined), -5.15%. `Cc1ccc(N2CC3(CCN(C(=O)COc4ccccc4)C3)CC2=O)cc1` (centres undefined): the activity change, negative = inhibition is -15.8%. Consider `O=C(CN1CCN(c2ccccn2)CC1)Nc1ccc(Br)cc1`, for which the activity change, negative = inhibition is -9%. As for `Cc1[nH]c2ccccc2c1Sc1ccc(Cl)cc1`, the figure is -55.7%; as for `C[C@H]1CN([C@@H](C)CO)S(=O)(=O)c2ccc(C#CC3(O)CCCC3)cc2O[C@@H]1CN(C)C(=O)Nc1cccc(F)c1`, -69.9%; as for `C[C@@H]1CN([C@H](C)CO)C(=O)c2cccc(NC(=O)NC3CCCCC3)c2O[C@H]1CN(C)Cc1ccc(C(F)(F)F)cc1`, -74.3% (active). As for `O=C(CCc1nc(-c2ccccn2)no1)N1CCC(CCc2ccccc2F)CC1`, the activity change, negative = inhibition was 18.8%.

For `CNc1ccc(Cl)cc1C(=O)NCCN(C)S(C)(=O)=O`, the activity change, negative = inhibition was -31%. Regarding `C#C[C@]1(O)CC[C@H]2[C@@H]3CCC4=CC(=O)CC[C@@H]4C3CC[C@@]21CC` (some centres undefined), the activity change, negative = inhibition was -83.8% (active). Under `CC(C(=O)NC1CC1)N1CCc2[nH]nc(-c3ccc(-c4ccccc4)cc3)c2C1` (centres undefined) stands 13.6%. Regarding `COCCn1cc(-c2nc(C(=O)NCCc3cccnc3)c3ccccn23)nc1C`, the activity change, negative = inhibition is -8.4%. As for `COc1ncccc1CN1CCc2[nH]cnc2C1Cc1ccccc1` (centres undefined), the figure is -52.3%. On to `O=S(=O)(NCCC1=CCCCC1)c1ccc(S(=O)(=O)NC2CCCCC2)cc1`, for which the activity change, negative = inhibition was -84.3% (active). For `Cc1ccc(C(=O)Nc2ccc(-c3nc(-c4ccc(C)cc4)co3)cc2)cc1`, the activity change, negative = inhibition is 42.6%.

`C=CCNC(=O)c1c(O)c2cccnc2n(-c2cccc(F)c2)c1=O`: the activity change, negative = inhibition was -76.4% (active). As for `CC(=O)Nc1ccc(-c2cn3nc(C)c(C)nc3n2)cc1`, the figure is -0.582%; as for `COc1ccc(-c2nc(C)c(CCNC(=O)C(=O)Nc3cccc(OC)c3)s2)cc1`, 487%; as for `CCOc1ccccc1CNC(=O)c1nc(-c2cccc(F)c2)n2c1CCCCC2`, -84.4% (active). As for `Clc1cccc(CN2CC3CCCC(C2)C3N2CCOCC2)c1Cl` (centres undefined), the figure is 9.4%; as for `Cc1ccsc1C(=O)Nc1ccc(-c2nc(Cn3cccn3)c(C)o2)cc1`, -12.6%.

Consider `Cc1ccc(NC(=O)c2c(O)c3cccnc3n(-c3cccc(F)c3)c2=O)cc1F`, for which the activity change, negative = inhibition is 126%. Consider `Oc1c(Cl)cc(Cl)c(Cl)c1Cc1c(O)c(Cl)cc(Cl)c1Cl`, for which the activity change, negative = inhibition was -85.3% (active) and -87.1% (active) and -96% (active). Under `O=C(NCCc1csc(-c2ccccc2)n1)c1ccccc1F` stands 455%; under `Cn1c(=O)c2nc(-c3ccc(I)cc3)oc2c2ccccc21`, -20.4%. Take `Cc1noc(C[C@H]2C[C@@H]3CN(C(=O)c4ccco4)C[C@H]3O2)n1`: the activity change, negative = inhibition was -25%.

For `C[C@@H](O)C#Cc1ccc([C@H]2[C@@H](CO)N3CCCCN(CC4CC4)C[C@@H]23)cc1`, the activity change, negative = inhibition was -5.07%. Under `Cc1ccc(-c2nn(C(C)(C)C)c3ncnc(N)c23)cc1` stands -84% (active) and -73.5% (active). As for `Cc1nc(N2CCCC2)nc2c1CCN(C(=O)Nc1ccccc1F)CC2`, the figure is -2.86%. As for `CCOC(=O)c1c(C(F)(F)F)cc(-c2ccccc2)nc1C`, the figure is 12.4%. As for `CN(CCCC1CCCO1)Cc1ncc[nH]1` (centres undefined), the activity change, negative = inhibition is -1.64%. Under `CC(C)NC(=O)COc1cccc(-c2nc(Nc3ccc4[nH]ncc4c3)c3ccccc3n2)c1` stands -76.1% (active); under `CCCN1CCN(C(=O)c2nc(-c3cccc(F)c3)n3c2CCCCC3)CC1`, 3.76%.

`C=CCN(Cc1ccc(C)s1)C(=O)c1ccc(-c2nnn(C)n2)cc1`: the activity change, negative = inhibition is -2.73%. For `COc1cccc(NC(=O)N2CCC3(CC2)CC(=O)c2ccccc2O3)c1`, the activity change, negative = inhibition is -5.86%. As for `Cc1nc(-c2cccnc2)sc1C(=O)N(CCN(C)C)Cc1ccc2c(c1)OCO2`, the figure is -47.1%.

Take `Cc1cccc(OC2CCN(C(=O)c3ccc(OCc4nonc4C)cc3)CC2)c1`: the activity change, negative = inhibition was -46.1%. With `CC(C)(C)c1ccc(C(=O)NC(=S)Nc2ccc(N3CCCCC3)cc2)cc1`, the activity change, negative = inhibition was -87.8% (active). Under `CCOC(=O)c1nc(NCCc2c[nH]c3ccc(Cl)cc23)c2c(C)noc2n1` stands 46.7%; under `CN(Cc1noc(C2CCC2)n1)Cc1ncccc1C(=O)O`, -0.548%. `Cc1cc(-c2cccc(O)c2)nc(-c2ccccc2O)n1`: the activity change, negative = inhibition is -20%. As for `c1ccc2c(-c3noc4c3CN(CC3CCCO3)CC4)cccc2c1` (centres undefined), the figure is -4.04%; as for `CCS(=O)(=O)N1CCC2(CC1)CN(S(=O)(=O)c1ccc(C)cc1)[C@H](CO)c1[nH]c3cc(OC)ccc3c12`, 268%. With `Cc1ccsc1C(=O)N1CCC2(C1)CN(c1cccc(F)c1)C(=O)CN2C` (centres undefined), the activity change, negative = inhibition is -102% (active).

For `C#C[C@]1(O)CC[C@H]2[C@@H]3CCC4=CC(=O)CC[C@@H]4[C@H]3CC[C@@]21CC`, the activity change, negative = inhibition is -81.4% (active) and -75.5% (active). Consider `CCN1C(=O)[C@H]2CN(c3ncccn3)C[C@@H]2C12CCN(S(=O)(=O)CC(C)C)CC2`, for which the activity change, negative = inhibition is -13.4%. As for `CCCC(=O)NCCc1sc(-c2cccc(F)c2)nc1C`, the figure is 257%. In the case of `COc1ccc2cc(-c3ccccc3NC(=O)CN)ccc2c1`, the activity change, negative = inhibition was 70.1%. As to `CC1=CC[C@@H]2CN(C(=O)c3cc(C(C)(C)C)[nH]c(=O)n3)C[C@@H]2C1`, the activity change, negative = inhibition was 5.83%. Under `CC1=C(C(=O)NCCCN2CC(C)CC(C)C2)C2(CCN(Cc3ccccc3)CC2)OC1=O` (centres undefined) stands -65.1%. Consider `c1cncc(-c2nc3c(c(NCCC4CCOC4)n2)CCNC3)c1` (centres undefined), for which the activity change, negative = inhibition was -9.13%. Under `COc1ccc(OC)c(CNC(=O)Cn2ncc3c(N4CCCC4)ncnc32)c1` stands 7.89%; under `C=CCn1c(SCc2ccc(C(=O)NCCO)cc2)nc2ccccc2c1=O`, -34.4%; under `CCCN1CCn2cc(C(=O)N3CCN(c4cccc(OC)c4)CC3)nc2C1`, 15%. As for `CN1Cc2ccccc2CC2(CCN(Cc3ccsc3)CC2)C1=O`, the figure is 0.416%; as for `Cc1ccc(C)c(-c2coc(-c3ccc(NC(=O)Cc4cccs4)cc3)n2)c1`, 7.55%; as for `Cc1cc(C)cc(C(=O)Nc2ccc(-c3nc(Cn4cc(C)cn4)c(C)o3)cc2)c1`, 2.92%. As for `C=CC(=O)Nc1ccc2c(c1)CCC(=O)N2CC`, the figure is -3.01%; as for `COc1ccc(S(=O)(=O)Nc2ccc3c(c2)C(=O)N([C@@H](C)CO)C[C@@H](C)[C@H](CN(C)Cc2ccc(C(F)(F)F)cc2)OCCCC[C@@H](C)O3)cc1`, -112% (active). In the case of `Cc1ccc(NC(=O)CN2C(=O)CCc3cc(S(=O)(=O)N4CCCCC4C)ccc32)cc1N(C)C` (centres undefined), the activity change, negative = inhibition is -103% (active). As for `Cc1nc(Nc2ccc(Cl)cc2)sc1C(=O)c1ccncc1`, the figure is 0.796%; as for `COc1ccc(CNC(=O)c2c(O)c3cccnc3n(-c3ccc(F)cc3)c2=O)cc1`, 85.2%; as for `CN1CCN(C(=O)c2cncc(N3CCC4(CCOCC4)CC3)n2)CC1`, -7.63%. As for `O=C1CCCN1CC1CN(c2ncc(F)cn2)Cc2nccn2C1` (centres undefined), the figure is 4.1%; as for `CCc1c2c(nc3ccc(O)cc13)-c1cc3c(c(=O)n1C2)COC(=O)[C@]3(O)CC`, -86.3% (active); as for `COC(=O)c1cc(NC(=O)S(=O)(=O)c2ccccc2)cc(C(=O)OC)c1`, 86.5%. For `O=C(C1CCN(S(=O)(=O)c2ccc3[nH]c(=O)ccc3c2)CC1)N1CCN(c2ccccc2F)CC1`, the activity change, negative = inhibition is 27.2%. Under `CC(C)NS(=O)(=O)c1ccc(OCC(=O)N2CCCCCC2)cc1` stands 1.18%; under `N#Cc1ccc(-c2ccc([C@@H]3[C@H]4CNC[C@@H]3N4Cc3ccc4c(c3)OCO4)cc2)cc1`, -70.6% (active); under `O=C(CCn1nnc2ccccc21)N1CCCC(c2ccn[nH]2)C1` (centres undefined), 2.46%.

As to `Cn1nc(C(=O)NCC2CCC(c3nnc(-c4ccncc4)o3)CC2)ccc1=O` (centres undefined), the activity change, negative = inhibition was 24.6%. Under `Cc1cc(C)c2c(-n3cccc3)c(C(=O)c3ccc(Cl)cc3)sc2n1` stands -91.8% (active). Under `CN(Cc1nc(-c2ccncc2)no1)C(=O)c1cc2ccccc2s1` stands -2.68%. Consider `c1ccc(N2CCN(N=C3c4ccccc4-c4ccccc43)CC2)nc1`, for which the activity change, negative = inhibition was -103% (active).

Consider `S=C(NCCCc1cnc[nH]1)NCCCN(Cc1ccc(Cl)c(Cl)c1)c1ccc(Br)cn1`, for which the activity change, negative = inhibition was -78.1% (active).
